# Test results reported in PubChem BioAssay (NCATS).
# Records with an inconclusive call do not appear. A number with no mark means an inactive call. The source made the active and inactive calls. Calls come from the whole dose curve; as a rule, active = well fitted inhibition curve with a large enough effect; inconclusive = small, poorly fitted or top-dose-only effect; inactive = flat fitted curve, though single readings scatter.
# System: HEK293
# Test: Cytotoxic Profiling of Annotated Libraries Using Quantitative High-Throughput Screening (AID 1296008); note: nearly all actives have a fitted effect of over 60% in size
# Conditions: Five cell lines viability, CellTiter-Glo ATP luminescence, 48-72 h; max response: hits give low values
# Outline: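 Cells exposed to compounds for 48 or 72 hr at 37 degrees Celsius. Viability read as ATP-coupled luminescence with CellTiter-Glo after 10 min at room temperature.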
# % is set by controls: 0 for no effect and ±100 for the full control effect; potency is the fitted concentration of half-maximal effect.
Compound,Potency,max response
CC(=O)NCC(=O)N1C2CCC1c1cc(Nc3ncc(C(F)(F)F)c(NC4CCC4)n3)ccc12 (configuration not stated),2590 nM (active),–
Cn1c(=O)cc(N2CCCC(N)C2)n(Cc2cc(F)ccc2C#N)c1=O (configuration not stated),–,-7.1%
NC(=O)[C@H](O[C@@H]1O[C@H](CO)[C@@H](O)[C@H](O)[C@H]1O)c1ccccc1,–,-3.01%
Nc1nccn2c(C3CCC(C(=O)O)CC3)nc(-c3cc4cccc(Cl)c4[nH]3)c12 (configuration not stated),5170 nM (active),–
CNC(=O)c1cccc(-c2ccc3c(N4CCOC[C@@H]4C)nc(N4CCOC[C@@H]4C)nc3n2)c1,366 nM (active),–
O=C(O)/C=C/c1ccc(O)c(O[C@@H]2O[C@H](CO)[C@@H](O)[C@H](O)[C@H]2O)c1,–,-13.2%
FC(F)(F)c1ccc(Nc2nc(-c3c(C(F)(F)F)nc4ccccn34)cs2)cc1,326 nM (active),–
O=C(O)/C=C/c1ccc(-c2ccc(O)c(C34CC5CC(CC(C5)C3)C4)c2)cc1,731 nM (active),–
CO[C@@H](C)Cn1c(=O)n(C)c2cnc3ccc(-c4cncc(C(C)(C)O)c4)cc3c21,231 nM (active),–
CCO[C@@H]1OC(=O)C[C@@H]1NC(=O)[C@@H]1CCCN1C(=O)[C@@H](NC(=O)c1ccc(N)c(Cl)c1)C(C)(C)C,–,1.39%
CC(=O)C1=C(C)N(c2cccc(C(F)(F)F)c2)C(=O)N[C@H]1c1ccc(C#N)nc1,–,-4.03%
C=CC1C(OC2OC(CO)C(O)C(O)C2O)OC=C(C(=O)OC)C1CC1CC(=O)CC(CCc2ccc(O)cc2)O1 (configuration not stated),–,-3.27%
